For 27 compounds, outcome results are on record in PubChem BioAssay AID1347383 (Zoeller Lab, School of Medicine, Boston University, 2020).

SMILES strings stand for the structures. Calls of active or inactive are those of the source.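 Rule for the calls: active = cell survival after UV exposure 2 SD above solvent-only control wells at 10 µM, confirmed on one or two repeats; inactive = the rest.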

The assay can be described thus: protection of CHO cells from pyrene-fatty acid UV killing, primary screen, phospholipid biosynthesis inhibitor project, ZR-82 cells, Analyticon library, screen 2 (AID 1347383).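 Note: survival reflects blocked phospholipid synthesis cutting uptake of the phototoxic fatty acid; compound and fatty acid exposure 3 h then viability read next day.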 To be noted: ZR-82 CHO cells, CellTiter Blue, at 10 µM; peroxisome-deficient CHO-K1 variant, with DGAT-1, DGAT-2 and ACAT inhibitors unless noted. Background: Alamar Blue is a resazurin reagent that responds to reducing activity.
As to `CC(C)C(=O)O[C@H]1[C@@H]2[C@H](C)C(=O)O[C@@H]2C[C@@H](C)[C@@H]2C=CC(=O)[C@]21C`, the compound was called inactive. `C=CC(C)(C)c1cc2c(O)c3c(c(C(C)(C)C=C)c2oc1=O)OC(C)(C)C=C3`: the call was inactive. As to `CCCCCCCCCCCCCCCc1cccc(O)c1O`, the result was inactive. As to `CO[C@H]1[C@H](O)[C@H](O[C@H]2CC[C@]3(C)C4CC[C@]5(C)[C@H](C6=CC(=O)OC6)CC[C@]5(O)C4CC[C@@H]3C2)O[C@@H](C)[C@@H]1O` (some centres not stated), the compound was classed as inactive. With `CC[C@H]1CN2CC[C@H]1C[C@@H]2[C@@H](O)c1ccnc2ccc(OC)cc12` the entry was “inactive”; with `CN1C(=O)c2ccccc2NC(=O)[C@]12O[C@@H]2c1ccccc1`, “inactive”; with `C[C@]12CC[C@@H](O[C@@H]3O[C@H](CO)[C@@H](O)[C@H](O)[C@H]3O)C[C@@]1(O)CCC1C2CC[C@]2(C)[C@@H](C3=CC(=O)OC3)CC[C@]12O` (some centres not stated), “inactive”. As for `COc1cc(C2c3cc4c(c(O)c3CC3COC(=O)C32)OCO4)cc(OC)c1O` (configuration not stated), the outcome was “inactive [setting not given]”. With `C=C[C@H]1CN2CC[C@H]1C[C@@H]2[C@@H](O)c1ccnc2ccccc12`, the result was inactive. With `C=C1C(=O)CC2OC2(C)CC2OC(=O)C(=C)C2C(O)C1OC(=O)/C(C)=C\C` (configuration not stated) the entry was “inactive”. Consider `CN1Cc2c(ccc3c2OCO3)[C@@H]2[C@H]1c1cc3c(cc1C[C@@H]2O)OCO3`, for which the result was inactive. With `CC1CC(C)C(=O)C(C(O)CC2CC(=O)NC(=O)C2)C1` (configuration not stated) the entry was “inactive”.

Consider `O=C1N[C@@H](Cc2ccccc2)CN2CCCC[C@@H]12`, for which the compound was called inactive.

As for `CCC1C2CC3C4N(C)c5ccccc5C45CC(C2C5O)N3C1O` (configuration not stated), the outcome was “inactive [setting not given]”. With `COc1ccc(C23C=C4C5CC6(O)CC7N(CCC57c5ccc(OC)c(OC)c5)C4(CC2NCC3)O6)cc1OC` (configuration not stated), the result was inactive. The same measure for `COc1ccc(CC2C(=O)OCC2Cc2ccc3c(c2)OCO3)cc1OC` (configuration not stated): “inactive”; for `C[C@H]1O[C@@H](O[C@H]2CC[C@]3(C=O)C4CC[C@]5(C)[C@@H](C6=CC(=O)OC6)CC[C@]5(O)[C@@H]4CC[C@]3(O)C2)C[C@@H](O)[C@@H]1O` (some centres not stated): “inactive”; for `C[C@@]1(CO)[C@H](O)CC[C@@]2(C)[C@H]1CC[C@H]1C[C@@H]3C[C@@]12CC[C@]3(O)CO`: “inactive [setting not given]”.

For the compound `COc1ccc2c3c([nH]c2c1)C(C)=NCC3`, the outcome is “inactive [setting not given]”. The same measure for `CC(=O)NCCc1c[nH]c2ccccc12`: “inactive [setting not given]”; for `COc1cc(C2c3cc4c(cc3C(O)C3COC(=O)C23)OCO4)cc(OC)c1O` (configuration not stated): “inactive”; for `COc1ccc(C23CCC(=O)C=C2N(C)CC3)cc1OC` (configuration not stated): “inactive”. In the case of `CC[C@H]1CN2CC[C@H]1C[C@H]2[C@H](O)c1ccnc2ccc(OC)cc12`, the outcome was inactive. Regarding `CC1(C)C=C2C(=O)C(C)(C)C(=O)C(C)(C)C2(O)OO1` (configuration not stated), the call was inactive.

As for `C=CCc1cc(OC)c2c(c1)OCO2`, the outcome is “inactive [setting not given]”. The same measure for `C/C=C1/CN2C3CC1C(CO)C2Cc1c3[nH]c2ccccc12` (configuration not stated): “inactive”; for `CC#CC#Cc1ccc(C#CC(O)COC(C)=O)s1` (configuration not stated): “inactive”.
